We go through 19 molecules from PubChem BioAssay (EPA / NIEHS).

The structures appear in SMILES notation. Records with an inconclusive call do not appear. The source made the active and inactive calls. How the source made its calls, unless noted: active means hit-call score of the fitted dose curve at least 0.9, where 1 is the maximum; inconclusive means response in the unintended direction; inactive means score below 0.9.

System in the first assay: not listed separately
Briefly: TAMU_PeakParms_SingleDonor1434_Asystole: Texas A&M University (TAMU) 1.5-hr Human Induced Pluripotent Stem Cell (iPSC)-derived Cardiomyocytes Calcium (Ca+2) Flux Assay for Cardiotoxicity: Asystole (quiescence of beating) (AID 2284328). The method, boiled down: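 Donor 1434 iPSC-cardiomyocytes exposed 90 min at 37C, 5% CO2, to 0.2, 1, 10 and 100 uM in 0.5% DMSO. Ca2+ dye fluorescence gave average peak frequency; POD is EC95, a 95% beat-rate drop versus controls.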
Turning to `CNC(=C[N+](=O)[O-])NCCSCc1ccc(CN(C)C)o1`, the result was inactive. The same measure, in the same setting: the same measure for `CC/C(=C(\c1ccccc1)c1ccc(OCCN(C)C)cc1)c1ccccc1`: “inactive”; for `N#CCCNCCC#N`: “inactive”.

System in a further assay: not listed separately
Briefly: IUF_NPC1_cytotoxicity_72hr: Cytotoxicity Assessment at 72 hours in the Leibniz Research Institute for Environmental Medicine (IUF) Neural Progenitor Cell Proliferation Assay (NPC1) (AID 2284332).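 Further: rising LDH signal means more cytotoxicity.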 An outline of the steps: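 Membrane-integrity loss is scored from LDH released into the medium, detected as resorufin fluorescence, with activity fitted upward relative to baseline. Test material stays on human fetal-derived progenitor spheres for 72 h.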
`c1ccc2scnc2c1`: the molecule was called inactive. Consider `N[C@@H](CCC(=O)O)C(=O)O`, for which the call was inactive. Same read-out and setting: as for `CCCCC(CC)COC(=O)COc1ccc(Cl)cc1C` (stereo not given), the entry is “inactive”. On to `CC(C)Cc1ccc(C(C)C(=O)O)cc1` (stereo not given), for which the result was inactive.

System in the next assay: not listed separately
The assay is described as follows: CCTE_Mundy_HCI_iCellGluta_NOG_NeuronCount: CCTE's Neurite Outgrowth Assay in iCellGluta cells for Neuron Count, Mundy Lab (AID 2284340).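 Further: cells fixed about 48 h after compound addition.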 The method, boiled down: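 Neuron count read by automated high-content imaging of Hoechst 33342 and betaIII-tubulin/Alexa Fluor-488 labelling in human iPSC glutamatergic neurons. Activity fitted relative to DMSO.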
As for `c1ccc2scnc2c1`, the outcome was inactive. Still for that read-out and setting: the same measure for `N[C@@H](CCC(=O)O)C(=O)O`: “inactive”.

Broadly, the AC50 is the midpoint of the concentration-response curve, whichever way the signal moves. Consider `CCCCC(CC)COC(=O)COc1ccc(Cl)cc1C` (stereo not given), for which the half-maximal activity concentration (AC50) is 39 µM (active). As to `N#CCCNCCC#N`, the molecule was classed as inactive.

Take `CC(C)Cc1ccc(C(C)C(=O)O)cc1` (stereo not given): the molecule was called inactive.

System in a further assay: not listed separately
Briefly: CCTE_Mundy_HCI_iCellGluta_NOG_NeuriteCount: CCTE's Neurite Outgrowth Assay in iCellGluta cells for Neurite Count, Mundy Lab (AID 2284342).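 Further: chemical exposure about 48 hours starting 2 hours after plating.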
As for `c1ccc2scnc2c1`, the outcome was inactive. On the same count and under the same terms, as for `N[C@@H](CCC(=O)O)C(=O)O`, the entry is “inactive”.

Take `CCCCC(CC)COC(=O)COc1ccc(Cl)cc1C` (stereo not given): the half-maximal activity concentration (AC50) is 32.2 µM (active). Take `N#CCCNCCC#N`: the call was inactive. The same measure, in the same setting: as for `CC(C)Cc1ccc(C(C)C(=O)O)cc1` (stereo not given), the entry is “inactive”.

For another assay, the system named is SERPINA7 (gene 6906). The assay is described as follows: CCTE_GLTED_hTBG: CCTE's human Thyroxine-binding Globulin (TBG) Inhibition Assay, Great Lakes Toxicology and Ecology Division (GLTED) Lab (AID 2284343).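 Further: active chemicals lower fluorescence versus DMSO baseline by displacing probe.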 An outline of the steps: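 Human thyroxine-binding globulin was exposed to each chemical for 2 hours, during which the ANSA probe could be displaced. Fluorescence was then measured at 380/475 nm, and loss of signal was analysed relative to DMSO.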
As for `CCCCCCCCCCCCOCCOS(=O)(=O)O`, the concentration at half-maximal activity (AC50) was 50 µM (active).

As to `O=c1cc(-c2ccc(O)cc2)oc2cc(O)cc(O)c12`, the AC50 is 38.2 µM (active).

Consider `O=C(O)C(F)(F)C(F)(F)C(F)(F)C(F)(F)C(F)(F)C(F)(F)C(F)(F)C(F)F`, for which the AC50 was 73.1 µM (active).

Take `O=C(O)c1ccccc1O`: the AC50 is 50 µM (active). Same read-out and setting: the same measure for `O=S(=O)(O)c1cc(S(=O)(=O)O)c2c(N=Nc3ccccc3)c(O)ccc2c1`: 33.9 µM (active).

On to `CCCCCCCCOC(=O)c1ccc(O)cc1`, for which the AC50 is 7.24 µM (active). `CCCCCCOc1ccc(O)cc1`: the AC50 was 33.7 µM (active).

System in a further assay: not listed separately
Briefly: CCTE_Padilla_ZF_Score.Craniofacial: CCTE's 144 Hour Post-fertilization zebrafish Assay Score for Craniofacial Malformation, Padilla Lab (AID 2284405; active means hit-call score of the fitted dose curve at least 0.9, where 1 is the maximum; inactive means score below 0.9). The method, boiled down:
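Craniofacial defects were scored at 6 dpf by two blinded observers using stereomicroscopy. Exposure of wild-type embryos began at 6–8 hpf in sealed wells of 10% Hanks' solution at 26C, with chemical removed by rinsing at 5 dpf.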
In the case of `O=C(O)C(F)(F)C(F)(F)C(F)(F)C(F)(F)C(F)(F)C(F)(F)C(F)(F)C(F)F`, the molecule was classed as inactive. Still for that read-out and setting: as for `C=C(F)C(=O)OC(C(F)(F)F)C(F)(F)F`, the entry is “inactive”. Turning to `OCC(F)(OC(F)(F)C(F)(OC(F)(F)C(F)(F)C(F)(F)F)C(F)(F)F)C(F)(F)F` (stereo not given), the AC50 is 34.8 µM (active). As to `O=S(=O)(O)C(F)(F)C(F)(F)OC(F)(F)C(F)(F)F`, the molecule was called inactive. Still for that read-out and setting: as for `C=C(C)C(=O)OCCC(F)(F)C(F)(F)C(F)(F)C(F)(F)C(F)(F)C(F)(F)C(F)(F)C(F)(F)F`, the entry is “inactive”; as for `O=C(O)C(F)(F)OC(F)(F)C(F)(F)OC(F)(F)C(F)(F)C(F)(F)C(F)(F)F`, “inactive”.
